The nature of assay [1]: qHTS assay to identify small molecule antagonists of the constitutive androstane receptor (CAR) signaling pathway - cell viability counter screen (AID 1224837). Further: nearly all actives have a fitted effect of over 45% in size. The procedure, abridged:
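Using CellTiter-Fluor, viability is scored in HepG2 cells stably carrying hCAR and a 2.2kb CYP2B6 reporter after 23 hr compound exposure across 15 concentrations, with CITCO present at 50 nM.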

Assay [2] has as its target Nuclear receptor subfamily 1 group I member 3 (Homo sapiens) (UniProt Q14994). Put plainly: qHTS assay to identify small molecule antagonists of the constitutive androstane receptor (CAR) signaling pathway (AID 1224838).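 Further: HepG2 cells stably expressing hCAR with CYP2B6 luciferase reporter stimulated by CITCO; nearly all actives have a fitted effect of over 40% in size.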 The procedure, abridged: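 Reporter luminescence was quantified after 24 h exposure of hCAR/CYP2B6-2.2kb double-stable HepG2 cells to compounds at 15 concentrations in the presence of 50 nM CITCO final.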

Assay [3] shares this target. Put plainly: qHTS assay to identify small molecule agonists of the constitutive androstane receptor (CAR) signaling pathway (AID 1224839).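 Further: HepG2 cells stably carrying human CAR and a CYP2B6 luciferase reporter; nearly all actives have a fitted effect of over 15% in size.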 The procedure, abridged: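 Luminescence read-out (ONE-Glo, 30 min, room temperature) from double-stable HepG2-CYP2B6-hCAR cells exposed 24 h to 15-point compound series in presence of 0.75 uM PK11195 final.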
The nature of assay [4]: qHTS assay to identify small molecule antagonists of the estrogen related receptor signaling pathway with the pleiotropic PPARgamma coactivator (PGC) from Tox21 10K library - cell viability counter screen (AID 1224840; active means well fitted cell-killing curve with a large enough effect in the repeat runs, not every such curve was filed as active; further: nearly all actives have a fitted effect of over 40% in size). The procedure, abridged: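 Here the PGC/ERR cells serve as a cytotoxicity control: they are exposed to compounds for 17.5 hours at 37 C, and live-cell signal is quantified using CellTiter-Fluor fluorescence.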
(In general: Quantitative high-throughput screening tests each substance at several concentrations.)

Assay [5] is described as follows: qHTS assay to identify small molecule antagonists of the estrogen related receptor signaling pathway with the pleiotropic PPARgamma coactivator (PGC) from Tox21 10K library (AID 1224841; call rule not given here; further: actives are mostly falling curves and most rising ones were filed inactive; nearly all actives have a fitted effect of over 50% in size; further: potency means the concentration at half of the fitted maximal effect). A digest of the protocol:
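Each well held 2,000 PGC/ERR cells, pre-incubated six hours (37 C, 5% CO2). Test substances in DMSO were added by pin tool and left for 18 h at 37 C before luciferase detection by One-Glo.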

Assay [6] can be described thus: qHTS assay to identify small molecule agonists of the estrogen related receptor signaling pathway with the pleiotropic PPARgamma coactivator (PGC) from Tox21 10K library (AID 1224842). Further: nearly all actives have a fitted effect of over 15% in size. A digest of the protocol:
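PGC/ERR reporter cell line, 2,000 cells per well, incubated 6 h at 37 C before 23 nL compound in DMSO was added. After 18 h at 37 C, One-Glo luminescence read following 30 min at room temperature.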

Assay [7] in a line: qHTS assay to identify small molecule agonists of the hypoxia (HIF-1) signaling pathway - cell viability counter screen (AID 1224844; calls by dose curve; further: nearly all actives have a fitted effect of over 50% in size). The procedure, abridged:
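Multiplexed with the HRE beta-lactamase assay, this viability read used CellTiter-Glo luminescence (30 min, RT) on HRE-bla ME-180 cells treated 17 hrs with compounds in 0.5% dialyzed FBS medium.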

Assay [8] is described as follows: qHTS assay to identify small molecule agonists of H2AX (AID 1224845; active means well fitted activation curve with a large enough effect in the signal ratio in the repeat runs, not every such curve was filed as active; the % refers to the signal ratio). A digest of the protocol: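 Wild-type CHO-K1 cells, plated overnight, exposed 3hr at 37C to 15 concentrations (0.76% DMSO final). Lysed, then HTRF anti-pH2AX (S139) cryptate and anti-H2AX-d2 antibodies, 24 hr room temperature; 665/620 nm emission read.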
Assay [9] can be described thus: qHTS assay to identify small molecule agonists of the hypoxia (HIF-1) signaling pathway (AID 1224846; active means well fitted activation curve with a large enough effect in the signal ratio in the repeat runs, not every such curve was filed as active; the % refers to the signal ratio). A digest of the protocol: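 Hypoxia-pathway activation was scored as increased beta-lactamase from an HRE-controlled reporter in ME-180 cells; plated at 2,000 cells per well with 0.5% dialyzed FBS, they were exposed 17 hrs to compounds and then given CCF4-AM.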
Assay [10] in a line: qHTS assay to identify small molecule agonists of H2AX - cell viability counter screen (AID 1224847; calls by dose curve; further: top concentration of the series differs between compounds; nearly all actives have a fitted effect of over 30% in size). A digest of the protocol: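 CHO-K1 wt, 1000 cells/well, o/n 37C; cpds 15 conc, 3 h 37C, 0.76% DMSO; CellTiter-Glo, 30 min RT, luminescence.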
The nature of assay [11]: qHTS assay to identify small molecule antagonists of the estrogen related receptor (ERR) signaling pathway from Tox21 library (AID 1224848). Further: nearly all actives have a fitted effect of over 50% in size. Further: potency means the concentration at half of the fitted maximal effect. A digest of the protocol:
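ERR reporter cell line (from NTP) seeded 2,000 cells/well, rested 6 h at 37 C/5% CO2, then pin-dosed with compounds in DMSO. After 18 h at 37 C, ONE-Glo added; luminescence read after 30 min at room temperature.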

Assay [12] in a line: qHTS assay to identify small molecule agonists of the estrogen related receptor (ERR) signaling pathway from Tox21 library (AID 1224849; calls by dose curve; further: nearly all actives have a fitted effect of over 15% in size). Conditions: ERR reporter cell line, ONE-Glo luciferase, 18 h; at 92.4 µM (top of the series). A digest of the protocol:
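Six hours post-seeding at 37 C/5% CO2, ERR cells receive DMSO-solubilised compounds; after 18 h at 37 C, ONE-Glo reagent is applied and luminescence recorded.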

The nature of assay [13]: qHTS RealTime-Glo MT Cell Viability Assay in HepG2 cells - 24 hour (AID 1224867). Further: nearly all actives have a fitted effect of over 50% in size. A digest of the protocol: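 HepG2 cells (600/well) were dispensed with RealTime-Glo reagents, incubated 5 h at 37 °C, then treated with compounds in DMSO for up to 40 h. Nonlytic NanoLuc luminescence reflecting viable cells was read at each stated time point.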
Assay [14] can be described thus: qHTS RealTime-Glo MT Cell Viability Assay in HEK293 cells - 32 hour (AID 1224868). Further: nearly all actives have a fitted effect of over 50% in size. Further: potency means the concentration at half of the fitted maximal effect. A digest of the protocol:
(§1)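 HEK293 cells seeded with NanoLuc/prosubstrate reagent, rested 5 h at 37 C, then dosed and kept at 37 C up to 40 h. Nonlytic real-time luminescence from viable cells read at 0, 8, 16, 24, 32 and 40 h.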

The nature of assay [15]: A CellTox Green Cytotoxicity Assay to monitor cytotoxicity in HEK293 cells - 0 hour (AID 1224869). Further: nearly all actives have a fitted effect of over 50% in size. Further: potency means the concentration at half of the fitted maximal effect. The procedure, abridged: (§2)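 Seeding of HEK293 cells together with cytotoxicity dye preceded a 5 h incubation at 37 C/5% CO2. Test compounds in DMSO were then added and fluorescence monitored across 40 h.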
Assay [16] is described as follows: A CellTox Green Cytotoxicity Assay to monitor cytotoxicity in HEK293 cells - 40 hour (AID 1224871). Further: nearly all actives have a fitted effect of over 45% in size. Further: potency means the concentration at half of the fitted maximal effect. A digest of the protocol:
as §2

Assay [17] in a line: qHTS RealTime-Glo MT Cell Viability Assay in HEK293 cells - 16 hour (AID 1224872). The procedure, abridged: as §1
Assay [18] in a line: qHTS RealTime-Glo MT Cell Viability Assay in HepG2 cells - 8 hour (AID 1224873). Further: nearly all actives have a fitted effect of over 55% in size. A digest of the protocol:
(§3)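 HepG2 cells (600/well) mixed with RealTime-Glo MT reagent, settled 5 h at 37 C/5% CO2 before compound addition. Nonlytic NanoLuc luminescence from viable-cell prosubstrate reduction read repeatedly during 40 h treatment at 37 C.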

In assay [19] the target is Thyrotropin receptor (Homo sapiens) (UniProt P16473). Description: qHTS assay to identify small molecule agonists of the thyroid stimulating hormone receptor (TSHR) signaling pathway (AID 1224843; calls by dose curve; further: nearly all actives have a fitted effect of over 45% in size; further: potency means the concentration at half of the fitted maximal effect). The procedure, abridged: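 TSHR-HEK293 cells in agonist mode, 30 min room-temperature step, then cAMP measured by competitive HTRF (cAMP-d2 with anti-cAMP cryptate) after 1 h at room temperature. Tested at 15 concentrations in triplicate.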
Sequence of Thyrotropin receptor (Homo sapiens) (P16473 whole entry, looked up): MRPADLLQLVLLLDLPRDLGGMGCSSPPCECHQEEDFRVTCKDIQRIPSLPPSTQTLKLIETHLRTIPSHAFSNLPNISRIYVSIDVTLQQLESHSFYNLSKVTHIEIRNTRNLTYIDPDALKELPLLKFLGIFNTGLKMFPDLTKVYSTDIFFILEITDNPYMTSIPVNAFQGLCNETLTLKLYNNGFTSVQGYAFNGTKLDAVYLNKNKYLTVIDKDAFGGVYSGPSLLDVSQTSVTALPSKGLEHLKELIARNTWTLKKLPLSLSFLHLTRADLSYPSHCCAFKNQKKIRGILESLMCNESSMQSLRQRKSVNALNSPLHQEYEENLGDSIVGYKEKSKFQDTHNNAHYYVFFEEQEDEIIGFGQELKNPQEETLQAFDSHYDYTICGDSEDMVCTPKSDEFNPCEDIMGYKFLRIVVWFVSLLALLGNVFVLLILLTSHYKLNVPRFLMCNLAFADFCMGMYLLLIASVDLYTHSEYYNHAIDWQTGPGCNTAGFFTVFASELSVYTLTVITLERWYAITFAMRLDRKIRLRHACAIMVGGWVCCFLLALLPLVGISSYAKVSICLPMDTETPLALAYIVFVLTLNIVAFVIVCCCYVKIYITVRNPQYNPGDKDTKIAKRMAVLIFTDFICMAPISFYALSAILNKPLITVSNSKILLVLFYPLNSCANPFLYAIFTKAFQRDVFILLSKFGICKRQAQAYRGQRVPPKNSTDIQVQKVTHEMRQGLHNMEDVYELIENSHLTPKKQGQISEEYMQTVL

The nature of assay [20]: qHTS RealTime-Glo MT Cell Viability Assay in HepG2 cells - 40 hour (AID 1224870). Further: nearly all actives have a fitted effect of over 50% in size. A digest of the protocol:
as §3

Where “and” joins values, the source holds several entries; their conditions need not be identical. Equal values may be shown once. Results filed as inconclusive are left out. More than one record can exist for a structure, and the calls need not agree. Calls of active or inactive are those of the source. Unless noted, the call rests on the fitted dose curve; in most records, active means well fitted curve in the direction sought with a large enough effect in the repeat runs; inconclusive means weak or mixed curves; inactive means no such curve, though single readings can be large; an effect the other way counts as inactive or inconclusive.
On the % scale 0 is the no-effect control and ±100 the full control effect.

Sequence of Nuclear receptor subfamily 1 group I member 3 (Homo sapiens) (Q14994 whole entry, looked up): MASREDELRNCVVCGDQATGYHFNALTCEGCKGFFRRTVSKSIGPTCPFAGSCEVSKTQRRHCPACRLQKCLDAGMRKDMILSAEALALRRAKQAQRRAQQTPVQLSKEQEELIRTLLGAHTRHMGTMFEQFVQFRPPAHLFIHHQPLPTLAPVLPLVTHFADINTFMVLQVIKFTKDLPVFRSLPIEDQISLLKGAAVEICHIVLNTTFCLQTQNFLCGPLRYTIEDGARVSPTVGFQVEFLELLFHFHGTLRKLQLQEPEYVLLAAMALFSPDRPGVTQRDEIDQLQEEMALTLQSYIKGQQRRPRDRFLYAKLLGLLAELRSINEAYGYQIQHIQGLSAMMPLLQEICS

With `CCC(C)(CC)c1cc(NC(=O)c2c(OC)cccc2OC)on1`, the Potency entry in assay [1], in assay [2], in assay [3], in assay [4], in assay [7] and in assay [8] was “inactive” each time. In addition, the Potency entry in assay [10], in [14], in [15] and in [16] was “inactive” each time. In addition, the Potency in assay [5] was 30.7 µM (active) and inactive; in assay [11] it was 54.6 µM (active) and 46.7 µM (active). Also, the outcome in [6], in assay [9], in assay [13], in [17] and in assay [18] was inactive. Moreover, the activity change, positive = activation in assay [12] was -45.6% (inactive) and -38.5% (inactive).

In the case of `CC(C)C1(C)N=C(c2nc3ccccc3cc2C(=O)O)NC1=O` (centres undefined), the Potency result in [1], in [2], in assay [3], in [4], in assay [5] and in assay [19] was “inactive” each time. Further, the Potency result in [7], in assay [8], in assay [11], in [14], in assay [15] and in assay [16] was “inactive” in each case. For the same compound, the compound was classed as inactive in assay [6], in [9], in assay [13], in assay [17] and in assay [18]. In addition, the activity change, positive = activation in assay [12] is 3.26% (inactive) and 5.33% (inactive).

Take `O=c1[nH]c2ccccc2c(=O)o1`: the Potency result in assay [1], in assay [2], in assay [3], in assay [4], in assay [19] and in [7] was “inactive” each time. For the same compound, the Potency entry in [8], in assay [10], in [14], in [15] and in [16] was “inactive” in each case. Also, the call in assay [9], in [13], in assay [20], in [17] and in assay [18] was inactive.

Turning to `O=[N+]([O-])c1ccc([As](=O)(O)O)cc1`, the Potency entry in [1], in [2], in [3], in assay [4], in assay [19] and in assay [7] was “inactive” in each case. Moreover, the Potency result in assay [8], in [10], in assay [14], in assay [15] and in [16] was “inactive” each time. Moreover, the compound was called inactive in [9], in assay [13], in assay [20], in [17] and in assay [18].

In the case of `CC(C)(C)C(O)(CCc1ccc(Cl)cc1)Cn1cncn1` (centres undefined), the Potency entry in assay [1], in assay [2], in assay [3], in assay [4], in assay [7] and in assay [8] was “inactive” throughout. Further, the Potency entry in [15] and in assay [16] was “inactive” each time. For the same compound, the Potency in [5] was 55.1 µM (active); in assay [11] it was 61.9 µM (active) and 61.1 µM (active); in assay [14], 49.6 µM (active) and 49 µM (active). Besides, the compound was classed as inactive in assay [6], in assay [9], in assay [13], in [20] and in assay [18]. Moreover, the activity change, positive = activation in assay [12] was -48.6% (inactive) and -40.4% (inactive).

Regarding `CCCN(CCC)c1c([N+](=O)[O-])cc(C(F)(F)F)cc1[N+](=O)[O-]`, the Potency entry in assay [1], in assay [2], in [3], in assay [4], in assay [7] and in assay [8] was “inactive” each time. In addition, the Potency result in [10], in [14] and in [16] was “inactive” throughout. In addition, the Potency was 10.8 µM (active) and 12.2 µM (active) in [19]; 1.55 µM (active) and inactive in [15]. Besides, the compound was classed as inactive in assay [9], in [13], in assay [20], in [17] and in assay [18].

On to `C1CN2CCN1CC2`, for which the Potency entry in assay [1], in [2], in [3], in assay [4], in [19] and in [7] was “inactive” in each case. Moreover, the Potency result in assay [8] and in assay [14] was “inactive” each time. The compound was classed as inactive in assay [9], in assay [13], in assay [20], in assay [17] and in [18]. Besides, the Potency entry in [15] was “inactive and 21.9 µM (active)”; in [16], “inactive and 17.4 µM (active)”.

For `CNC(=O)Oc1ccccc1OC(C)C`, the Potency entry in assay [1], in assay [2], in assay [3], in assay [4], in assay [5] and in assay [19] was “inactive” throughout. The Potency result in assay [7], in assay [8], in assay [11], in assay [14], in assay [15] and in assay [16] was “inactive” in each case. The call in assay [6], in [9], in assay [13], in assay [17] and in [18] was inactive. In addition, the activity change, positive = activation in assay [12] was 0.314% (inactive).
